Several values for one entry are separate records, joined by “and”; a condition that tells them apart may be missing. Equal entries are not always repeated.

The source of these data is ChEMBL document CHEMBL5308504, “Tm Shift (DSF) assay results for EUbOPEN Chemogenomics Library” (2023).

Common to all, as to details: Compound concentration 20.0 uM, Protein concentration 2.0 uM, Result type QC Liability
For assay [1], the target named is Tyrosine-protein kinase ABL1 (Homo sapiens) (UniProt P00519).
Sequence of Tyrosine-protein kinase ABL1 (Homo sapiens) (P00519 whole entry): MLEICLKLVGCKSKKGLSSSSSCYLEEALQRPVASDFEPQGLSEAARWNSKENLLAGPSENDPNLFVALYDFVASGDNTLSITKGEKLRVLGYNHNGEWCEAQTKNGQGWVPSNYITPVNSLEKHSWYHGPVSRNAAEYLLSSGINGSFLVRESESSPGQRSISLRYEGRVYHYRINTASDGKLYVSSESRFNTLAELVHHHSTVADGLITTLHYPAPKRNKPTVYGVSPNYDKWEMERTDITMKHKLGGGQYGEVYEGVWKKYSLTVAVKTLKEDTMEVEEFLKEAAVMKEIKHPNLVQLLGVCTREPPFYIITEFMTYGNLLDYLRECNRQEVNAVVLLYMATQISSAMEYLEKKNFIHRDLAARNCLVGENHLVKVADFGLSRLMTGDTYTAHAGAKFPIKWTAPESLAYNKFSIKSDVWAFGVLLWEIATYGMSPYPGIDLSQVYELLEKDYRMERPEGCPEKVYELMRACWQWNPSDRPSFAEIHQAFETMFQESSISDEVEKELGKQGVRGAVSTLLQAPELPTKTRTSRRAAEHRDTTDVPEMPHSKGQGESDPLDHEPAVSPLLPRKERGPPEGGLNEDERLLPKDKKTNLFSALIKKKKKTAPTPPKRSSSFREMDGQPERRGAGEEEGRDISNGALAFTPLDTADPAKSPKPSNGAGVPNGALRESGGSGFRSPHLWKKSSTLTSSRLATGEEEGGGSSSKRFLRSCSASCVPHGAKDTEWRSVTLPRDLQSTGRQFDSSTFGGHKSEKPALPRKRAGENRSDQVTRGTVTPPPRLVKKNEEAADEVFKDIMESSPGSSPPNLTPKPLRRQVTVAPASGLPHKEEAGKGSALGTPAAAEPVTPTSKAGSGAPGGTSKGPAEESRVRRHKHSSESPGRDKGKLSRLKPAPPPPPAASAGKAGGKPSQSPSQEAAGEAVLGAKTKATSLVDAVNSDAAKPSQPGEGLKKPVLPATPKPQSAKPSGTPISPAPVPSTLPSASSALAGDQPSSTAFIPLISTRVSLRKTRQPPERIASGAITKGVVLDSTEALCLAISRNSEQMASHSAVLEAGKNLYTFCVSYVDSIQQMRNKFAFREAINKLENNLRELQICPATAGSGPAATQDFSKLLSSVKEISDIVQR
Assay [2] has as its target Cyclin-dependent kinase 2 (Homo sapiens) (UniProt P24941).
For assay [3], the target named is Casein kinase I isoform delta (Homo sapiens) (UniProt P48730).
Sequence of Casein kinase I isoform delta (Homo sapiens) (P48730 whole entry, looked up, canonical isoform): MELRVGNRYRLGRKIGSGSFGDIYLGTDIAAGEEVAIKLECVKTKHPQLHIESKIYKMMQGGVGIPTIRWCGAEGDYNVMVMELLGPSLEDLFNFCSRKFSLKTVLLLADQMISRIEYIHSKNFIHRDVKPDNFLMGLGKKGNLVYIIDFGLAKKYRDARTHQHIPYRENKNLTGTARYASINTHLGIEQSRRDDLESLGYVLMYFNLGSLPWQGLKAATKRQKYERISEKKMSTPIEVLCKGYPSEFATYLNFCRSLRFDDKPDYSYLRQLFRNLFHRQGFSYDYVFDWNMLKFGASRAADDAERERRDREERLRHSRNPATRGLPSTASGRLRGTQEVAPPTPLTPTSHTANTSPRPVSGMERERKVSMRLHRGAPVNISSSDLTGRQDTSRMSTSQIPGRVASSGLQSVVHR
Assay [4] concerns the target Glycogen synthase kinase-3 beta (Homo sapiens) (UniProt P49841).
In assay [5] the target is Mitogen-activated protein kinase 1 (Homo sapiens) (UniProt P28482).
Sequence of Mitogen-activated protein kinase 1 (Homo sapiens) (P28482 whole entry): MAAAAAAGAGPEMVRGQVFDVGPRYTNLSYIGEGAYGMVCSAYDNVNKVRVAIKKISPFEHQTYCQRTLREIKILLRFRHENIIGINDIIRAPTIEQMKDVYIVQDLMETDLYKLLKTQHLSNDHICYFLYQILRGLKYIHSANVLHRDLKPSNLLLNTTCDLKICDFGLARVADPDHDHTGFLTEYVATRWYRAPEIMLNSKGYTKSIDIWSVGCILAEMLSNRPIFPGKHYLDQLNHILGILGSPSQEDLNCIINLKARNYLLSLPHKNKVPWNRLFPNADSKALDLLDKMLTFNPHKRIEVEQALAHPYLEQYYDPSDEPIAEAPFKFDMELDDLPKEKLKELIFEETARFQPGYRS
For assay [6], the target named is T1, Aurora kinase A (Homo sapiens) (UniProt O14965).
T1 sequence (whole entry): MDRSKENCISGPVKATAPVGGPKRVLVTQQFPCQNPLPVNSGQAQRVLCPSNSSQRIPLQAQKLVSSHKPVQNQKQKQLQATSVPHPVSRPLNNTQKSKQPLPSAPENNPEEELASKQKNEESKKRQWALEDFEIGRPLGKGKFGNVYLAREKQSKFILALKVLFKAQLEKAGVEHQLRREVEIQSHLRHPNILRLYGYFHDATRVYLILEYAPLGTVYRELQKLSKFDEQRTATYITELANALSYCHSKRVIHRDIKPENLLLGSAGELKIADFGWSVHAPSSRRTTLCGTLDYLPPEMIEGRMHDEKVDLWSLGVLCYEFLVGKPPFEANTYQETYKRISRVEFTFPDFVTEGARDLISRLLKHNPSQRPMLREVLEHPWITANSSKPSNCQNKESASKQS

Sequence of Glycogen synthase kinase-3 beta (Homo sapiens) (P49841 whole entry, looked up): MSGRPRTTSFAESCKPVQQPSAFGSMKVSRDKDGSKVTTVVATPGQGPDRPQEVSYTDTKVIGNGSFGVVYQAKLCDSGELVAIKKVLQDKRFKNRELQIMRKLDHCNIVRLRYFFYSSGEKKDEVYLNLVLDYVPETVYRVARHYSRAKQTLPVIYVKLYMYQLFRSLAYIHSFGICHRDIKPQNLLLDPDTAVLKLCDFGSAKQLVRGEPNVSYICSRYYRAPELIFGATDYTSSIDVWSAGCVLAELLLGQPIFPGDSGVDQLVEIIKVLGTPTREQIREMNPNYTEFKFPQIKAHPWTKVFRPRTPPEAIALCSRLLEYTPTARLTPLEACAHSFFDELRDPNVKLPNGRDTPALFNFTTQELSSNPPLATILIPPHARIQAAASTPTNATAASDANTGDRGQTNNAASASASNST

With `CCNC1=N[C@@H]2[C@@H](O)[C@H](O)[C@@H](CO)O[C@@H]2S1`, the ΔTm is 0.07 °C in assay [1]; 0.73 °C in assay [2]; 0.01 °C in assay [3]; -0.6 °C in assay [4]; 0.28 °C in assay [5]; -0.73 °C in assay [6].
For `CCN(CC)C(=O)C1CN2CCc3cc(OC)c(OC)cc3C2CC1OC(C)=O` (stereo not given), the ΔTm was -0.43 °C in assay [1]; 0.69 °C in assay [2]; -0.03 °C in assay [3]; -1.02 °C in assay [4]; 0.11 °C in assay [5]; -0.04 °C in assay [6].
With `O=C(O)Cc1ccc(CCNS(=O)(=O)c2ccc(Cl)cc2)cc1`, the ΔTm in assay [1] was 0.25 °C; in assay [2] it was 0.43 °C; in assay [3], 0.01 °C; in assay [4], 0.95 °C; in assay [5], -0.52 °C; in assay [6], -0.24 °C.
As for `Cc1nc(Nc2cnn(C3CCNCC3)c2)nc2c1N(C)C(=O)c1cc3ccccc3cc1N2C`, the ΔTm in assay [1] is 2.1 °C; in assay [2] it was -1.03 °C; in assay [3], 0.48 °C; in assay [4], -0.49 °C; in assay [5], 0.6 °C; in assay [6], 1.73 °C.
As for `CC(C)(C[C@H]1CN(S(=O)(=O)c2cccc(C(F)(F)F)c2)c2cc(-c3cc(F)cc(OC(F)F)c3)ccc2O1)C(=O)O`, the shift in melting temperature (ΔTm) is -1.5 °C in assay [1]; -2.02 °C in assay [2]; -2.71 °C in assay [3]; -2.26 °C in assay [4]; -6.9 °C in assay [5]; -3.89 °C in assay [6].
As to `Cc1ncc(C(=O)Nc2cc(C(C)(C)C)on2)cc1-n1cc(-c2cnn(C)c2C)nn1`, the thermal shift (ΔTm) is 9.67 °C in assay [1]; 0.45 °C in assay [2]; 2.28 °C in assay [3]; -0.79 °C in assay [4]; 0.26 °C in assay [5]; -0.09 °C in assay [6].
Turning to `COc1cc(-c2cc3ncccc3c(OC[C@H]3CNC(=O)C3)n2)cc(OC)c1OC1CCOCC1`, the ΔTm is 1.45 °C in assay [1]; -0.03 °C in assay [2]; 2.63 °C in assay [3]; -0.87 °C in assay [4]; 0.16 °C in assay [5]; 5.56 °C in assay [6].
For the compound `Cc1csc(S(=O)(=O)N(CC(C)C)c2cc3c(cc2OCc2ccc(C(=O)O)cc2)CCC3)n1`, the thermal shift (ΔTm) is 0.11 °C in assay [1]; -0.15 °C in assay [2]; -0.34 °C in assay [3]; 0 °C in assay [4]; -0.27 °C in assay [5]; -0.4 °C in assay [6].
For the compound `C[C@]12CC[C@@H]3c4ccc(O)cc4CC[C@H]3[C@@H]1C[C@H]1OC(=O)C[C@]12O`, the thermal shift (ΔTm) in assay [1] is -0.2 °C; in assay [2], 0.7 °C; in assay [3], 0.32 °C; in assay [4], 0.78 °C; in assay [5], 0.29 °C; in assay [6] it was 0.5 °C.
Regarding `O=C(O)c1cc2cc(Cc3cccnc3)ccc2o1`, the ΔTm is 0.65 °C in assay [1]; 0.63 °C in assay [2]; 0.07 °C in assay [3]; 0.46 °C in assay [4]; -0.29 °C in assay [5]; -0.17 °C in assay [6].
For the compound `CC(C)(O)[C@H](F)CN1Cc2cc(NC(=O)c3cnn4cccnc34)c(N3CCOCC3)cc2C1=O`, the thermal shift (ΔTm) was 2.02 °C in assay [1]; -0.03 °C in assay [2]; 0.59 °C in assay [3]; 0.95 °C in assay [4]; 0.46 °C in assay [5]; 3.04 °C in assay [6].
With `CC(C(=O)Nc1cc(C#N)ccc1CCCC(=O)O)c1ccc(F)c2ccccc12` (stereo not given), the ΔTm in assay [1] is 0.96 °C; in assay [2], 0.61 °C; in assay [3], 0.09 °C; in assay [4], 0.53 °C; in assay [5], -0.07 °C; in assay [6], -0.36 °C.
As for `N#C/C(=C\c1ccc(O)c(O)c1)C(=O)OCCc1cccs1`, the shift in melting temperature (ΔTm) in assay [1] worked out at 2.18 °C; in assay [2], 1.1 °C; in assay [3] it was 2.15 °C; in assay [4], 0.01 °C; in assay [5] it was 0.37 °C; in assay [6] it was 4.16 °C.
`CNCc1ccc(-c2cc(-c3nc(-c4ccc(S(=O)(=O)C(C)C)cc4)cnc3N)on2)cc1`: the ΔTm in assay [1] was 4.85 °C; in assay [2], -0.24 °C; in assay [3] it was -0.18 °C; in assay [4] it was 9.94 °C; in assay [5], -0.07 °C; in assay [6], 2.41 °C.
For the compound `CC[C@H](Nc1c(C#N)c(-c2ccc(-c3cccc(C)c3F)cc2)nc2cnccc12)C(=O)O`, the shift in melting temperature (ΔTm) is 1.4 °C in assay [1]; -0.67 °C in assay [2]; -0.79 °C in assay [3]; -0.59 °C in assay [4]; -0.11 °C in assay [5]; 2.03 °C in assay [6].
Take `CN(C)C(=O)Cn1cc(-c2nc([C@@](C)(c3ccc(-c4cnc(N)nc4)cc3)C3CC3)no2)cn1`: the ΔTm in assay [1] is 1.32 °C; in assay [2], 0.32 °C; in assay [3] it was 0.5 °C; in assay [4], -0.36 °C; in assay [5] it was 0.32 °C; in assay [6], 2.6 °C.
Take `CC(C)N(C(=O)C1CCOCC1)c1cc(F)c(Oc2ncc(Cn3nccn3)cc2C(F)(F)F)cc1C(=O)O`: the ΔTm is -0.75 °C in assay [1]; 0.2 °C in assay [2]; 0.07 °C in assay [3]; -0.83 °C in assay [4]; -0.07 °C in assay [5]; -0.1 °C in assay [6].
`NC(=O)c1sc2nc(N3CCC(NC[C@H](O)c4ccccn4)CC3)cc(C(F)(F)F)c2c1N`: the shift in melting temperature (ΔTm) in assay [1] worked out at 1.22 °C; in assay [2], 1 °C; in assay [3], 1.86 °C; in assay [4] it was 0.72 °C; in assay [5], 0.39 °C; in assay [6], 1.06 °C.
Turning to `CCCN1CCC(C#N)(NC(=O)[C@H](CC(C)(C)C)NC(=O)N2CCOCC2)CC1`, the ΔTm was -0.4 °C in assay [1]; 1.07 °C in assay [2]; 0.1 °C in assay [3]; -0.32 °C in assay [4]; -0.1 °C in assay [5]; -0.11 °C in assay [6].
In the case of `O=C(O)[C@]1(Cc2cccc(Nc3nccs3)n2)CC[C@@H](Oc2cccc(Cl)c2F)CC1`, the shift in melting temperature (ΔTm) in assay [1] is 17.2 °C; in assay [2], 5.36 °C; in assay [3], 1.53 °C; in assay [4] it was 8.49 °C; in assay [5], 1.32 °C; in assay [6], 25.4 °C.
As for `Cn1c(C2(NC(=O)c3ccc4c(C5CCCC5)c(-c5ncc(Br)cn5)n(C)c4c3)CCC2)nc2ccc(/C=C/C(=O)O)cc21`, the ΔTm was -0.54 °C and 0.85 °C in assay [1]; -2.05 °C and -1.62 °C in assay [2]; -3.08 °C and -1.06 °C in assay [3]; -3.92 °C and -2.25 °C in assay [4]; -2.08 °C and -0.58 °C in assay [5]; -1.12 °C and -3.19 °C in assay [6].
Consider `COc1cc(F)ccc1-c1ncnc(Nc2cccc(C[S@](C)(=N)=O)c2)n1`, for which the ΔTm in assay [1] is 2.58 °C; in assay [2] it was 3.09 °C; in assay [3] it was 0.27 °C; in assay [4] it was 10.1 °C; in assay [5], 0.36 °C; in assay [6], 3.39 °C.
`CCCCNc1ncc2c(-c3ccc(CN4CCN(C)CC4)cc3)cn([C@H]3CC[C@H](O)CC3)c2n1`: the ΔTm in assay [1] is 11.7 °C; in assay [2], 5.95 °C; in assay [3], 2.72 °C; in assay [4] it was 4.8 °C; in assay [5], 0.43 °C; in assay [6], 13.5 °C.
On to `Cn1cc(Nc2nccc(N3CC4CCC(C3)N4C(=O)[C@@H]3CC3(F)F)n2)cn1`, for which the ΔTm in assay [1] was determined as 1.98 °C; in assay [2], 2.84 °C; in assay [3] it was 0.33 °C; in assay [4], 0.6 °C; in assay [5], 0.56 °C; in assay [6] it was 8.08 °C.
In the case of `Cc1cc(C)nc(Nc2ncc(C(=O)NCCc3c(C)[nH]c4ccccc34)cn2)c1`, the ΔTm is -0.23 °C in assay [1]; 0.75 °C in assay [2]; -0.55 °C in assay [3]; -2.26 °C in assay [4]; -0.02 °C in assay [5]; 0.27 °C in assay [6].
